We go through 33 molecules from PubChem BioAssay (NCATS).

Test [1] deals with Cellular tumor antigen p53 (Homo sapiens) (UniProt P04637). The test can be described thus: Primary qHTS for small molecule compounds that upregulate eGFP-tagged delta133p53alpha (in N-terminal) cells. (AID 2060322).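 Further: cells pre-induced with doxycycline then dosed without doxycycline; series mostly up to about 56 µM; 0% = DMSO vehicle and 100% = reference activator; nearly all actives have a fitted effect of over 75% in size.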 Particulars: NCI-H358 eGFP-delta133p53alpha fluorescence, 24 h; activation: active compounds read high. An outline of the steps: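 NCI-H358 cells pre-induced 24 h with 10 ng/ml doxycycline for eGFP-delta133p53alpha, plated dox-free and exposed 24 h at 37C to titrated compounds. Fixed, Hoechst-stained; gated GFP peak intensity by laser scanning cytometry, normalized to DMSO (0%) and 57.5 uM 5-azacytidine (100%).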
Chain of Cellular tumor antigen p53 (Homo sapiens) (P04637 whole entry, looked up): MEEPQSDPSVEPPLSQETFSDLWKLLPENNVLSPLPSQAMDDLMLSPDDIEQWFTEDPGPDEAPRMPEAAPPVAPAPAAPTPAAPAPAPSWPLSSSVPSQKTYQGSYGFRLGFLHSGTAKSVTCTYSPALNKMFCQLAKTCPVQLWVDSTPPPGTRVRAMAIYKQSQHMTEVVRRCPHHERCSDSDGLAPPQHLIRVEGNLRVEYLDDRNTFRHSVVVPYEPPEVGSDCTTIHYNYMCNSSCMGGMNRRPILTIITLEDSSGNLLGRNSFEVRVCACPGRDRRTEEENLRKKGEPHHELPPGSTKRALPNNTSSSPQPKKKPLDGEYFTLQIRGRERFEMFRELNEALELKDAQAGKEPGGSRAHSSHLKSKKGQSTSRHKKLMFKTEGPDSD

Test [2] shares this target. The test can be described thus: Primary qHTS for small molecule compounds that upregulate eGFP-tagged delta133p53alpha (in C-terminal) cells. (AID 2060324). Further: potency means the concentration at half of the fitted maximal effect. An outline of the steps: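 Readout: filtered GFP peak intensity of gated cells (laser scanning cytometer), normalized plate-wise to intraplate controls, DMSO wells = 0% activity. Cells: NCI-H358 D133p53a-eGFP, dox 100 ng/ml 24 h beforehand, then compound 24 h, 37 °C.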
(In qHTS, concentration-response curves come from the screen itself.)

Test [3] concerns the target Aldehyde dehydrogenase, mitochondrial (Homo sapiens) (UniProt P05091). The test can be described thus: qHTS for Inhibitors of the Aldehyde Dehydrogenase Family (ALDH2) Validation screens (AID 2061302; active means well fitted inhibition curve with a large enough effect; title and protocol of this record describe different tests;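 further: plate controls were DMSO vehicle for no effect and maximal DPI positive control response for full effect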).
Test [4] deals with Retinaldehyde dehydrogenase 3 (Homo sapiens) (UniProt P47895). The test can be described thus: qHTS for Inhibitors of the Aldehyde Dehydrogenase Family (ALDH1A3) Validation screen (AID 2061312). Further: on the % scale 0 is the no-effect control and ±100 the full control effect; nearly all actives have a fitted effect of over 45% in size.

Several values for one entry are separate records, joined by “and”; a condition that tells them apart may be missing. Equal entries are not always repeated. Results filed as inconclusive are left out. Unmarked numbers belong to inactive results. Activity calls are given as the source filed them. Unless noted, the call rests on the fitted dose curve; in most records, active means well fitted curve in the direction sought with a large enough effect; inconclusive means small, poorly fitted or top-dose-only effect, or another doubt; inactive means no such curve, though single readings can be large; an effect the other way counts as inactive or inconclusive.

Turning to `CCCCCN(CCCCC)C(=O)C(CCC(=O)O)NC(=O)c1ccc(Cl)c(Cl)c1` (configuration not stated), the activation in test [1] is 13% and -3%. Moreover, the Potency entry in test [2], in test [3] and in test [4] was “inactive” in each case.

Regarding `CCCc1c(-c2ccc(O)cc2)nn(-c2ccc(O)cc2)c1-c1ccc(O)cc1`, the activation in test [1] is -36.4%. Moreover, the Potency result in test [2], in test [3] and in test [4] was “inactive” each time.

On to `Cc1cccc(C)c1NC(=O)C(C)N` (configuration not stated), for which, in test [1], the activation was 10.9% and -14%. In addition, the Potency result in test [2], in test [3] and in test [4] was “inactive” each time.

`CCNC(=O)N1CCN(CCCC(c2ccc(F)cc2)c2ccc(F)cc2)CC1`: the activation in test [1] is -22% and -43.5%. In addition, the Potency result in test [2], in test [3] and in test [4] was “inactive” throughout.

On to `O=C(O)CCCC[C@@H]1CCSS1`, for which, in test [1], the activation was -13.5%. Besides, the Potency entry in test [2], in test [3] and in test [4] was “inactive” throughout.

On to `FC(F)(F)c1ccccc1-n1ccnc1`, for which the activation in test [1] was 8.47% and -16.2%. For the same molecule, the Potency entry in test [2], in test [3] and in test [4] was “inactive” each time.

On to `Cc1nc2c(OCc3ccccc3)cccn2c1CC#N`, for which the activation in test [1] is 7.44%. The Potency result in test [2], in test [3] and in test [4] was “inactive” each time.

On to `CCCCCCCCCCC(C)(C)C(=O)Nc1c(OC)cc(OC)cc1OC`, for which the activation in test [1] was -40.6%. In addition, the Potency entry in test [2], in test [3] and in test [4] was “inactive” in each case.

As to `CN(C)CCCN1c2ccccc2CCc2ccccc21`, the activation in test [1] was -0.565% and -9%. Moreover, the Potency result in test [2], in test [3] and in test [4] was “inactive” in each case.

For `COc1ccc(/C=C2\COc3ccc(C)cc3C2=O)cc1O`, the activation in test [1] was -71.5%. Besides, the Potency in test [2] was 13.5 µM (active). For the same molecule, the Potency result in test [3] and in test [4] was “inactive” each time.

Consider `CC(=O)SCC[N+](C)(C)C`, for which, in test [1], the activation was -8.68%. In addition, the Potency result in test [2], in test [3] and in test [4] was “inactive” throughout.

Consider `O=C(O)CCC(=O)N1CCCC1C(=O)O` (configuration not stated), for which the activation in test [1] was 8.81%. The Potency result in test [2], in test [3] and in test [4] was “inactive” each time.

On to `NC1(C(=O)O)CCCCC1`, for which the activation in test [1] is 13.9%. In addition, the Potency entry in test [2], in test [3] and in test [4] was “inactive” in each case.

In the case of `O=C(O)CCC/C=C\C[C@@H]1[C@@H](/C=C/[C@H](O)C2Cc3ccccc3C2)[C@@H](F)C[C@@H]1O`, the activation in test [1] was -5.22%. In addition, the Potency result in test [2], in test [3] and in test [4] was “inactive” in each case.

Regarding `CN(C)CCCN1c2ccccc2Sc2ccccc21`, in test [1], the activation is 2.51% and 16.3%. For the same molecule, the Potency result in test [2], in test [3] and in test [4] was “inactive” in each case.

For the molecule `CNC1(C)C2CCC(C2)C1(C)C` (configuration not stated), the activation in test [1] is -45.5%. Moreover, the Potency result in test [2], in test [3] and in test [4] was “inactive” each time.

With `CNCCCC1c2ccccc2C=Cc2ccccc21`, the activation in test [1] was -1.67% and -3.36%. Besides, the Potency entry in test [2], in test [3] and in test [4] was “inactive” in each case.

Regarding `CC(=O)NNC(=O)N1Cc2ccccc2Oc2ccc(Cl)cc21`, in test [1], the activation is -0.739%. Besides, the Potency entry in test [2], in test [3] and in test [4] was “inactive” throughout.

As for `CCN1CCCC1CNC(=O)c1cc(S(N)(=O)=O)ccc1OC` (configuration not stated), the activation in test [1] is 8% and -7.28%. Further, the Potency result in test [2], in test [3] and in test [4] was “inactive” in each case.

Turning to `C#CCn1c(=O)c2c(ncn2C)n(C)c1=O`, the activation in test [1] was -14.7%. Moreover, the Potency result in test [2], in test [3] and in test [4] was “inactive” each time.

Turning to `Cn1c(=O)c2c(nc(/C=C/c3cccc(Cl)c3)n2C)n(C)c1=O`, in test [1], the activation was -0.199%. The Potency entry in test [2], in test [3] and in test [4] was “inactive” each time.

With `O=C(O)C1CCNCC1`, the activation in test [1] was -2.71%. The Potency result in test [2], in test [3] and in test [4] was “inactive” each time.

Turning to `Nc1nc2c(nc(Br)n2C2OC3COP(=O)(O)O[C@@H]3C2O)c(=O)[nH]1` (some centres not stated), the activation in test [1] was 29.4%. Further, the Potency result in test [2], in test [3] and in test [4] was “inactive” throughout.

As for `N[C@@H](CC(=O)O)C(=O)O`, the activation in test [1] was -3.52%. The Potency result in test [2], in test [3] and in test [4] was “inactive” each time.

As to `NC(N)=NC(=O)Cc1c(Cl)cccc1Cl`, in test [1], the activation was -18.6% and -5.21%. Besides, the Potency result in test [2], in test [3] and in test [4] was “inactive” in each case.

For `CN1C2CCC1CC(OC(=O)c1c[nH]c3ccccc13)C2` (configuration not stated), in test [1], the activation is -37.1%. Further, the Potency result in test [2], in test [3] and in test [4] was “inactive” in each case.

With `CCCCNC(=O)NS(=O)(=O)c1ccc(C)cc1`, the activation in test [1] was -35.6% and -11.9%. The Potency result in test [2], in test [3] and in test [4] was “inactive” each time.

On to `O=C(O)CP(=O)(O)O`, for which the activation in test [1] is -13% and 17.7%. Also, the Potency result in test [2], in test [3] and in test [4] was “inactive” throughout.

As to `COc1cc2nc(N3CCN(C(=O)C4COc5ccccc5O4)CC3)nc(N)c2cc1OC` (configuration not stated), the activation in test [1] was 6.69% and -16.6% and -33.1%. Besides, the Potency entry in test [2], in test [3] and in test [4] was “inactive” each time.

As for `O=C(c1ccc(Cl)cc1)N1CCN(c2ccc([N+](=O)[O-])c3ncccc23)CC1`, in test [1], the activation is -9.46%. In addition, the Potency result in test [2], in test [3] and in test [4] was “inactive” each time.

As for `Cn1ccnc1`, in test [1], the activation is -23.6%. The Potency entry in test [2], in test [3] and in test [4] was “inactive” each time.

As for `Nc1nc2[nH]c(=O)cnc2c(=O)[nH]1`, in test [1], the activation was -25.1%. Also, the Potency entry in test [2], in test [3] and in test [4] was “inactive” in each case.

For `C[N+](C)(C)CCCCCC[N+](C)(C)C`, the activation in test [1] was -20.9% and 7.49% and -11.5%. Moreover, the Potency result in test [2], in test [3] and in test [4] was “inactive” in each case.
